# High-throughput results: PubChem, The Scripps Research Institute Molecular Screening Center
# Compounds with a hit are over-represented: about 2.3% of the library has one in this group of screens.
# M1 PAM parental: nonselective activator or artifact in parental CHO-K1 calcium assay; ATP EC20, Fluo-8 calcium fluorescence; 0% at ATP EC20, 100% at ATP max; activation, % at 3 µM; 360,000 compounds, 0.02% hits; AID 602247;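 active = activation above the run cutoff, the mean activation of all test compounds plus 3 SD, cut at about 40% in these data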;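 also: peak over basal fluorescence ratio in a 140 s read after ATP addition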
# CHRM1 PAM: human CHRM1 positive allosteric modulation; P11229; CHO-K1 hM1, Fluo-8 calcium fluorescence, ACh EC20; 0% = ACh EC20, 100% = maximal ACh; activation, % at 3 µM; 360,000 compounds, 0.088% hits; in the data active = activation above about 19%, passing the limit was not always enough
# Target sequence (P11229 whole entry, looked up): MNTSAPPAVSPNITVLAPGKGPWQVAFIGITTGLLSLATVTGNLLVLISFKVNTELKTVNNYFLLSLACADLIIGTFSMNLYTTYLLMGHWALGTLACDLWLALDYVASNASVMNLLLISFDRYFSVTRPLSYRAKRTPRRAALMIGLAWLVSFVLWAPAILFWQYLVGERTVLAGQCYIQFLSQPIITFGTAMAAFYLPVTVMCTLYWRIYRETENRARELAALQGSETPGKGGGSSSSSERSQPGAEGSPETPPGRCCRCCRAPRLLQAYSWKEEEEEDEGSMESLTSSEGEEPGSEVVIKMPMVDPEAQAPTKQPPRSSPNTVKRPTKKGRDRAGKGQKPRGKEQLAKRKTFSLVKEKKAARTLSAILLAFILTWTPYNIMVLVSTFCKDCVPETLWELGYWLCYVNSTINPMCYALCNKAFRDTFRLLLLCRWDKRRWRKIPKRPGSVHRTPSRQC
# M1 ag parental: nonselective activator or artifact in parental CHO-K1 cells | Fluo-8 calcium fluorescence; scaled to maximal ATP response, vehicle zero | activation, % at 3 µM | 360,000 compounds, 0.48% hits; in the data active = activation above about 15%;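 also: untransfected CHO-K1 host cells lacking M1 receptor as counterscreen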
# CHO-K1 Ca antag: nonselective inhibitor or artifact in parental CHO-K1 cells. ATP-induced calcium, Fluo-8 fluorescence. AID 602250. inhibition, % at 3 µM. 360,000 compounds, 0.6% hits;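 active = inhibition above a per-plate cutoff, the plate's mean sample inhibition plus 3 SD, cut at about 24% in these data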;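 also: 0% = DMSO plus EC80 ATP and 100% = DMSO alone without ATP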
# M1 antag: antagonists of human M1 muscarinic receptor; CHO-K1 hM1, Fluo-8 calcium fluorescence, ACh EC80 antagonist; inhibition, % at 3 µM; 360,000 compounds, 1.3% hits; AID 588852;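 active = percent inhibition above its own plate's cutoff, namely the mean of that plate's compound wells plus 3 SD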;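 also: peak over basal fluorescence ratio during 140 s after agonist addition; 0% = ACh EC80 plus DMSO and 100% = DMSO alone without agonist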
# M1 ag: activates human CHRM1 receptor. CHO-K1 hM1, Fluo-8 calcium fluorescence, agonist mode; 0% DMSO, 100% acetylcholine EC100. activation, % at 3 µM. 360,000 compounds, 0.33% hits. AID 588814;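 active = activation above the run's mean compound activation plus 3 SD, cut at about 16% in these data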;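 also: peak over basal fluorescence ratio within a 140 s kinetic read after compound addition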
# Numbers without * were called inactive.
SMILES,M1 PAM parental,CHRM1 PAM,M1 ag parental,CHO-K1 Ca antag,M1 antag,M1 ag
CCCCn1nnnc1C(c1cccc2ccccc12)N1CCC2(CC1)C(=O)NCN2c1ccccc1 (stereo not given),-8.2,8.8,0.0,30.1*,-3.4,2.3
CC[n+]1c(/C=C/N(C)c2ccccc2)sc2ccc(Cl)cc21,5.9,-33.0,-0.5,3.3,64.2*,-6.7
O=c1[nH]c(O)c(C=NC2CCCCC2)c(=O)[nH]1,7.2,25.9*,0.1,-9.4,2.4,-2.3
CCC(C)N1CCN(C(=O)Cc2ccccc2)CC1 (stereo not given),-7.6,-20.3,-0.4,25.5*,41.1*,-5.8
Clc1ccc2c(c1)C(c1ccccc1Cl)=NCc1nnc(N3CCN(CCSc4ccccc4)CC3)n1-2,17.1,8.5,-0.3,-8.8,-2.5,1.5
COc1cccc(N2CCN(Cc3ccc(Cl)cc3)CC2)c1,13.3,1.4,0.0,-7.8,-12.4,-7.9
CCC1(CCCC(=O)c2ccc(F)cc2)C(=O)NC(=S)NC1=O,22.0,2.7,1.2,-9.1,-5.4,-4.9
c1ccc2c(c1)[nH]c1cnccc12,-13.0,-0.9,0.6,25.4*,-20.8,-5.0
COc1ccccc1CN1CCCC(C(=O)c2ccccc2SC)C1 (stereo not given),9.4,-20.2,2.9,0.8,32.0,-6.4
CN1CCN(CCC(C#N)(c2ccccc2)c2ccccc2)CC1,9.7,-22.1,0.8,2.8,98.7*,-6.1
CCN(CC)C(=O)c1ccc(NC(=O)c2cccc(S(=O)(=O)N3CCN(Cc4ccccc4)CC3)c2)cc1,-18.8,-10.3,9.0,29.3*,19.7,0.2
CN(CC1COc2ccccc2O1)c1nc(-c2cccnc2)nc2ccccc12 (stereo not given),-4.3,-13.2,3.4,-3.6,30.0*,-0.2
COc1ccccc1C1=NCc2nnc(C)n2-c2ccc(Cl)cc21,-3.1,-3.8,0.6,30.6*,11.2,-6.2
CN(C)c1ccc(/C=C/C=C/c2sc3ccccc3[n+]2C)cc1,3.4,4.7,12.2,15.6,13.6,-4.4
CC[n+]1c(/C=C/C=C/c2ccc(N(C)C)cc2)sc2ccccc21,-8.6,-22.5,12.3,33.8*,68.6*,2.5
O=C1NCN(c2ccccc2)C12CCN(C(c1ccccc1)c1nnnn1-c1ccc3c(c1)OCCO3)CC2 (stereo not given),0.2,20.2,1.4,6.2,5.5,16.7*
CC1(C)C2SCC(=O)N2CCN1CC(=O)NN (stereo not given),20.4,8.7,1.0,-10.2,-5.6,-0.9
CCC1CCC(C)N(N=O)C1 (stereo not given),3.6,8.5,0.4,-0.1,-12.4,-1.1
C[C@@H]1CN([C@H](C)CO)C(=O)CCCn2nncc2CO[C@H]1CN(C)C(=O)Oc1cccc2ccccc12,16.4,5.5,0.4,-0.1,-5.4,-4.2
Nc1c2c(nc3sc4c(c13)CCCC4)CCCC2,12.6,-9.8,1.5,-5.5,-2.8,-9.7
Cc1ccc2c(c1)C1C[N+](C)(CC(=O)c3ccc(Cl)cc3Cl)CCC1N2C(=O)c1ccc(F)cc1 (stereo not given),-14.7,-18.5,3.0,-13.3,34.0*,-5.6
C=CCn1c(O)c(C(CC)=NCCN2CCN(C(=S)NC)CC2)c(=O)[nH]c1=O,14.0,-0.8,1.1,-0.9,2.7,-4.1
COC1=CC(=O)OC(/C=C/c2ccccc2)C1 (stereo not given),-8.9,-3.0,0.4,45.6*,-20.9,-1.3
COc1ccc(CN2Cc3cc(N4CCCCC4)ccc3-n3nncc3C2)cc1,2.0,0.9,-0.2,8.0,-2.6,-9.2
CC(CN1CCOCC1)C(C#N)(c1ccccc1)c1ccccc1 (stereo not given),19.9,-22.1,0.9,-27.8,6.0,-7.0
SMILES,M1 PAM parental,CHRM1 PAM,M1 ag parental,CHO-K1 Ca antag,M1 antag,M1 ag
CCOC(=O)C1(c2ccccc2)CCN(CCC(C#N)(c2ccccc2)c2ccccc2)CC1,6.0,4.6,0.3,-15.1,-17.6,4.1
CN1CCc2nc(N)c(C#N)c(-c3ccccc3)c2C1,0.8,-19.6,0.1,-13.9,33.7*,-7.7
COC(=O)C1=C(c2ccc(F)cc2OCc2ccccc2)C[C@@H]2CC[C@H]1N2C,8.4,-10.6,4.8,-13.1,12.6,-8.5
N=c1sccn1Cc1ccccc1F,-7.1,-8.5,0.3,-21.9,2.8,17.4*
CN1C(=O)C(O)N=C(c2ccccc2)c2ccccc21 (stereo not given),-10.2,-25.2,0.4,-6.3,37.5*,-11.3
CN1/C(=C\C=C2C(=O)NC(=S)NC2=O)C(C)(C)c2ccccc21,-8.6,-25.7,53.5*,22.4,27.2*,63.3*
COc1ccc(N2C(=O)/C(=C/c3ccc(N(C)C)o3)C(=O)NC2=S)cc1,7.1,-0.5,3.9,-0.2,-2.9,1.1
Cc1ccc(-c2cc(-c3ccccc3)cc(-c3ccccc3)[n+]2-c2ccc(C(=O)O)cc2)cc1,-1.2,14.8,-0.3,-14.1,-7.5,-0.1
CCOC(=O)c1cccc(C2=C(CNC(=O)c3cccnc3)[C@H]3CC[C@@H](C2)N3Cc2ccccc2)c1,-14.4,1.7,0.5,20.5,2.4,-7.9
Nc1ccc2nonc2c1[N+](=O)[O-],19.1,4.7,16.6*,-6.2,3.9,13.6
CC(C)CN(C(=O)CN1CC=C(c2ccccc2)CC1)c1c(N)n(CC(C)C)c(=O)[nH]c1=O,7.9,5.1,-0.3,-2.9,-2.4,-11.2
c1ccc(P(c2ccccn2)c2ccccn2)cc1,6.3,15.5,-0.2,-4.7,-25.1,-1.1
CC1CN1c1cc2c(c3c1ccn3C)C1CCC2C1 (stereo not given),14.0,25.6*,-0.3,11.2,-46.8,-0.1
COC(=O)C1=C(c2c(C)noc2C)C[C@@H]2CC[C@H]1N2C(=O)N1CCC(O)(c2ccc(Cl)cc2)CC1,15.4,7.9,0.8,-15.5,-7.2,-5.3
CC(CC(C#N)(c1ccccc1)c1ccccc1)N(C)C (stereo not given),7.2,-34.6,-0.6,-1.6,101.5*,-13.5
CC(C)(C)c1ccc(CSc2cnn(C(C)(C)C)c(=O)c2Cl)cc1,-10.2,-6.4,18.0*,31.5*,27.4,3.7
CSc1ccccc1C(=O)C1CCCN(Cc2ccncc2)C1 (stereo not given),15.1,-23.3,2.6,-14.2,55.0*,-7.1
c1ccc(Nc2ccc3ccccc3c2)cc1,4.3,-10.4,0.2,-0.3,11.7,-5.3
Clc1ccc(OCC#CCN2CCCCCC2)cc1,12.3,-21.9,0.9,-14.1,48.9*,-5.5
Brc1ccc2c(c1)C(OC1CN3CCC1CC3)c1ccccc1CS2 (stereo not given),9.1,-24.3,3.3,1.5,100.5*,-8.0
C/C(Cl)=C/CC1(CN2CCCC2=O)C(=O)NC(=O)NC1=O,15.6,7.6,0.2,-7.7,-6.0,-2.7
CCOc1ccc(-c2c(C)n(-c3ccc(OCC)cc3)c3[n+]2CCCCC3)cc1,-15.1,-10.3,12.1,39.5*,30.2,0.1
COC(=O)C1=C(c2cccc(OCc3ccccc3)c2)C[C@@H]2CC[C@H]1N2C(=O)NCCc1ccc(F)cc1,16.2,-20.3,1.8,-17.0,22.1,-7.8
